Experimental findings from PubChem BioAssay AID1650 (Southern Research Specialized Biocontainment Screening …, 2009) are described below.

Results with a measured potency or affinity are listed apart. Activity calls are given as the source filed them. How the calls were made is not given here.

A short description of the assay: mammalian cell viability reduction – secondary assay, cytotoxicity control for West Nile virus antiviral project, dose response (AID 1650). The settings on record: Mammalian host cell viability, cytotoxicity counter-screen; series mostly up to 10 µM.
As to `CN(C)CCCN(C(=O)c1ccc2c(c1)CCCC2)c1nc2ccc(F)cc2s1`, the result was inactive.

Regarding `CN1CCN(c2nc(Nc3ccc(F)cc3)nc(Nc3ccc(F)cc3)n2)CC1`, the result was inactive.

With `O=[N+]([O-])c1cncc([N+](=O)[O-])c1Nc1cccc(O)c1`, the call was inactive.

Turning to `O=c1[nH]c2ccc(Cl)cc2c(-c2ccccc2)c1N1CCN(CCO)CC1`, the result was inactive.

On to `CCN(CC)CCNC(=O)c1ccc(NC(=O)/C=C/c2ccc3ccccc3n2)cc1`, for which the result was inactive.

For the compound `CCCC1(c2ccccc2)NC(=O)N(CC(=O)Nc2sc(-c3ccccc3)cc2C(=O)OCC)C1=O` (stereo unspecified), the compound was classed as inactive.

In the case of `CCc1ccc(NC(=O)CSc2nc3ccccc3c(=O)n2CCCC(=O)NCCCN2CCOCC2)cc1`, the compound was classed as inactive.

Consider `COc1ccc(C2c3[nH]c4ccccc4c3CCN2C(=O)c2ccccc2C(C)=O)c(F)c1` (stereo unspecified), for which the outcome was inactive.

With `Cc1ccc(-n2ncc(C(=O)Nc3ccc(Cl)cc3)c2C2CCNCC2)cc1C`, the compound was called inactive.

For the compound `COc1ccc(-c2nc(CN3CCC(C(=O)NC4CCN(Cc5ccccc5)CC4)CC3)c(C)o2)cc1OC`, the compound was classed as inactive.

As for `Cc1ccc(NC(=S)N(CCCN2CCCC2)Cc2cccn2Cc2ccc(Cl)cc2)cc1C`, the outcome was inactive.

Consider `O=c1c(-c2ccccc2)c1-c1ccccc1`, for which the call was inactive.

On to `Cc1ccc(COc2cccc(/C=N/NC(=O)c3nnn(-c4nonc4N)c3C)c2)cc1`, for which the compound was called inactive.

As to `CCOc1ccc(C(=O)CCC(=O)O)cc1`, the compound was classed as inactive.

On to `CCOc1ccc(-c2cc(C(=O)NCCCN3CCN(CC)CC3)c3ccccc3n2)cc1`, for which the compound was classed as inactive.

Take `Cc1ccc2nc(N(CCCN(C)C)C(=O)c3cc(-c4cccs4)nc4ccccc34)sc2c1`: the call was inactive.
